Results from the supplement of paper PMC11732987, “Enantioselective OTUD7B fragment discovery through chemoproteomics screening and high-throughput optimisation” (Communications Chemistry, 2025).

Columns and labels:
Assay in all cases: log2 ratio of Biotin-Ahx-Ub-VS probe labelling (fragment/DMSO); higher = less target engagement (more negative = stronger competition), active = hit call of the paper (q ≤ 0.05, log2 ratio ≤ -1)
Settings in all cases: compound concentration: 200 uM; treatment time: 3 h
[1] = biological target: T1, USP19 (UniProt O94966)
T1 sequence (whole entry): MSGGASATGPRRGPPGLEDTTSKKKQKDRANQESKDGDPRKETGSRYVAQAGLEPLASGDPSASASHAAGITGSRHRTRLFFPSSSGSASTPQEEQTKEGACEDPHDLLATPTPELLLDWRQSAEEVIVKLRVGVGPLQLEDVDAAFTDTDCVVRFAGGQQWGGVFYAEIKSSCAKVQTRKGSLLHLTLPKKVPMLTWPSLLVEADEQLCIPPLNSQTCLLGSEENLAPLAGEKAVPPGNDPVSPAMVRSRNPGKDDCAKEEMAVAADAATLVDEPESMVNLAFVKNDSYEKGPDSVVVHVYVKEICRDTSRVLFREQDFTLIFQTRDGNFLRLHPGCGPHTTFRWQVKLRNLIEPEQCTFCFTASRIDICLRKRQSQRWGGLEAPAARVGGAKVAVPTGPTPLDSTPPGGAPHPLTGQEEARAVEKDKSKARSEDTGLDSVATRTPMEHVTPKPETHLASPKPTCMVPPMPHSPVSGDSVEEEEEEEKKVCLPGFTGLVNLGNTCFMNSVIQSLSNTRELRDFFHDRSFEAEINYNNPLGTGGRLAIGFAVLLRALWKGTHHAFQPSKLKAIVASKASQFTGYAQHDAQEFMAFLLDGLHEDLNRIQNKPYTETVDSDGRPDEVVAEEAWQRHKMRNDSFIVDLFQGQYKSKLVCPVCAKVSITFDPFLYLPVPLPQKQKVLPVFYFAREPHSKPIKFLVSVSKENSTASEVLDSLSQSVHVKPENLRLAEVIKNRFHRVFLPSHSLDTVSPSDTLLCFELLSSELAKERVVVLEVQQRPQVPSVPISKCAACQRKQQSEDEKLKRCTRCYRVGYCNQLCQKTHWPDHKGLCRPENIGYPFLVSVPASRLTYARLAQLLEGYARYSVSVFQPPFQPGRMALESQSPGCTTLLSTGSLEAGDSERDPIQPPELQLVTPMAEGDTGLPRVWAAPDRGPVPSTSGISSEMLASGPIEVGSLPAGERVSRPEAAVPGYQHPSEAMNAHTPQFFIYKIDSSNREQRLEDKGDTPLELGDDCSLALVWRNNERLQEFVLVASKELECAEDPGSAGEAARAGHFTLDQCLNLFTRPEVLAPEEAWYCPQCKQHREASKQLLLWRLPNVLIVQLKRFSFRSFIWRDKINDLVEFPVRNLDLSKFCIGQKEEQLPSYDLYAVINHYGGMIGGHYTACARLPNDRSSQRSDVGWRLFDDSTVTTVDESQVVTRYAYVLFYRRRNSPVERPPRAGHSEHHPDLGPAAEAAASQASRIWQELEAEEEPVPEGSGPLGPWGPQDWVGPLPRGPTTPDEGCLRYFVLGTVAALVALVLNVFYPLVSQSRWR
Summary of the method: (§1)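 Labelling with Biotin-Ahx-Ub-VS (0.5 µM final, 1 h) followed a 3 h triplicate treatment of HEK293T lysate (495 µg per sample, Tris/CHAPS/IGEPAL buffer with protease inhibitors) with fragment at 200 µM or vehicle. Labelled DUBs were NeutrAvidin-enriched, digested with LysC and trypsin, and run by diaPASEF LC-MS/MS. The values, average log2 fragment/vehicle ratios by unpaired t-test, come from global-median-normalised Spectronaut label-free quantities. Proteins with ≥2 unique peptides were used.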

[2] = biological target: T2, USP22 (UniProt Q9UPT9)
T2 sequence (whole entry): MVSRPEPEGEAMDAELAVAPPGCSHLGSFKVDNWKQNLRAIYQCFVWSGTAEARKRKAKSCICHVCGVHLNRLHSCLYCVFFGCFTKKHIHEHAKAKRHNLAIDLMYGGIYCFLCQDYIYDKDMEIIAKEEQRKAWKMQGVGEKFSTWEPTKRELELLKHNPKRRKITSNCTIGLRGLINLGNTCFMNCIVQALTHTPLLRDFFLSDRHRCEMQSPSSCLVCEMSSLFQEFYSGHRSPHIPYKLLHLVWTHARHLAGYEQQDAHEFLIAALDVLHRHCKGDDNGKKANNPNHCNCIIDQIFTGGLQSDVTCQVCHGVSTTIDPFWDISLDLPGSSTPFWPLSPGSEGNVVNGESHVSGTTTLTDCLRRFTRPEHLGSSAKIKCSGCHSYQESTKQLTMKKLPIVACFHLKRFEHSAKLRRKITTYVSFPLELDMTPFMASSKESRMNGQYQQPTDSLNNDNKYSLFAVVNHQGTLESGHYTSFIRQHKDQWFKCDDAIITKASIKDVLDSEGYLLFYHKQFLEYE
Summary of the method: as §1

[3] = biological target: USP24 (UniProt Q9UPU5)
Summary of the method: as §1

[4] = biological target: T3, USP25 (UniProt Q9UHP3)
T3 sequence (whole entry): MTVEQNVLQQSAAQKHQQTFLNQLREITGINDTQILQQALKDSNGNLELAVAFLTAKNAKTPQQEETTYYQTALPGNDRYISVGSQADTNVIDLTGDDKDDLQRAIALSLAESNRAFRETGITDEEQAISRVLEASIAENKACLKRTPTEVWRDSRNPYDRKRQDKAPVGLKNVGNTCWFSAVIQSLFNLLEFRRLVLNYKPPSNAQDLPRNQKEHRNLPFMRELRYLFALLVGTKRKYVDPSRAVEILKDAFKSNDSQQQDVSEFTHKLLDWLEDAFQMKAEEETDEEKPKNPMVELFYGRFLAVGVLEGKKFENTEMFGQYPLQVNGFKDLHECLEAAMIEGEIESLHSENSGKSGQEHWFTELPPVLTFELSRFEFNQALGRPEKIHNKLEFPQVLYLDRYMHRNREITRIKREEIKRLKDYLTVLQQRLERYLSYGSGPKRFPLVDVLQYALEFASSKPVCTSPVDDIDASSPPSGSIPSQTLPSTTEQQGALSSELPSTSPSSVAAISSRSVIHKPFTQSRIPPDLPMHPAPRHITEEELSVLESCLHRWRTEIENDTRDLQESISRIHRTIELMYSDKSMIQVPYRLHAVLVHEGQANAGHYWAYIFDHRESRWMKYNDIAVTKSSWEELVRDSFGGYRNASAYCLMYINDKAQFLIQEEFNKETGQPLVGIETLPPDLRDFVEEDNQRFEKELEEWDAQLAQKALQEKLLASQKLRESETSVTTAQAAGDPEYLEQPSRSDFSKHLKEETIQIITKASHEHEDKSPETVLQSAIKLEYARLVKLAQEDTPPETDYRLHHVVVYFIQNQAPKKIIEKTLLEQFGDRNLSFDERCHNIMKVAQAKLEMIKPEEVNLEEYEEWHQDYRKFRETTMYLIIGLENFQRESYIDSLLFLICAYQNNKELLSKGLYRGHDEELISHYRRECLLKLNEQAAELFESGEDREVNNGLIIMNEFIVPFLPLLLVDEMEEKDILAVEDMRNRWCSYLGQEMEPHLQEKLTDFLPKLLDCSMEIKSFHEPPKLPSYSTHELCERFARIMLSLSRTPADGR
Summary of the method: as §1

[5] = biological target: T4, USP28 (UniProt Q96RU2)
T4 sequence (whole entry): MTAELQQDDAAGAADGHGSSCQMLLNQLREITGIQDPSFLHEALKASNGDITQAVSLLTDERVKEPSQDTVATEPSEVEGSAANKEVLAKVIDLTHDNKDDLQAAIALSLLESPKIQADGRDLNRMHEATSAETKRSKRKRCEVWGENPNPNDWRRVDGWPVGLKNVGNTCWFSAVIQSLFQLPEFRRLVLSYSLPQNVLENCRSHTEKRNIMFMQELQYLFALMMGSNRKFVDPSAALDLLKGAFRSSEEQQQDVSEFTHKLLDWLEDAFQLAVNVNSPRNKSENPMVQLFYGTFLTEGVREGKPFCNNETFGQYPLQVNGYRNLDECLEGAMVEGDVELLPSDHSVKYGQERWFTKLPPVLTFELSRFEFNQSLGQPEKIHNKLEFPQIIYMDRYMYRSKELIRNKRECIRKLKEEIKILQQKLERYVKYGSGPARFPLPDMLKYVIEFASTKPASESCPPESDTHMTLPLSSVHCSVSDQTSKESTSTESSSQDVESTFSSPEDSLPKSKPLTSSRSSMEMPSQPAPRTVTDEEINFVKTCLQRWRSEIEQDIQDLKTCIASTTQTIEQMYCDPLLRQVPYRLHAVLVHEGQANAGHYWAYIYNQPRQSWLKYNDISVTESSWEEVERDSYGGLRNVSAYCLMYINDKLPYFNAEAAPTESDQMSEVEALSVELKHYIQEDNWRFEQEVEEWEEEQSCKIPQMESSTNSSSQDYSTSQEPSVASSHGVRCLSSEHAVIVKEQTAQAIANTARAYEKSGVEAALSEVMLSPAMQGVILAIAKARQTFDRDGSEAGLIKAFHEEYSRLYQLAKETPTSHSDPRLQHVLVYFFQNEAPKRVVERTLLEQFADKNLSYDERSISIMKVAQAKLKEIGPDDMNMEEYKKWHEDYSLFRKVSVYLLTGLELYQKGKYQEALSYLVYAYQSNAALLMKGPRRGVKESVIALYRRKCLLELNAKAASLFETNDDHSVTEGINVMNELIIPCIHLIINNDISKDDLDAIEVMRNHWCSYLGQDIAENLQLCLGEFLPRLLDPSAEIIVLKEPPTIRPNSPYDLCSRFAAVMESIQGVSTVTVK
Summary of the method: as §1

Measured: log2 ratio of Biotin-Ahx-Ub-VS probe labelling

Sequence of USP24 (Q9UPU5 whole entry): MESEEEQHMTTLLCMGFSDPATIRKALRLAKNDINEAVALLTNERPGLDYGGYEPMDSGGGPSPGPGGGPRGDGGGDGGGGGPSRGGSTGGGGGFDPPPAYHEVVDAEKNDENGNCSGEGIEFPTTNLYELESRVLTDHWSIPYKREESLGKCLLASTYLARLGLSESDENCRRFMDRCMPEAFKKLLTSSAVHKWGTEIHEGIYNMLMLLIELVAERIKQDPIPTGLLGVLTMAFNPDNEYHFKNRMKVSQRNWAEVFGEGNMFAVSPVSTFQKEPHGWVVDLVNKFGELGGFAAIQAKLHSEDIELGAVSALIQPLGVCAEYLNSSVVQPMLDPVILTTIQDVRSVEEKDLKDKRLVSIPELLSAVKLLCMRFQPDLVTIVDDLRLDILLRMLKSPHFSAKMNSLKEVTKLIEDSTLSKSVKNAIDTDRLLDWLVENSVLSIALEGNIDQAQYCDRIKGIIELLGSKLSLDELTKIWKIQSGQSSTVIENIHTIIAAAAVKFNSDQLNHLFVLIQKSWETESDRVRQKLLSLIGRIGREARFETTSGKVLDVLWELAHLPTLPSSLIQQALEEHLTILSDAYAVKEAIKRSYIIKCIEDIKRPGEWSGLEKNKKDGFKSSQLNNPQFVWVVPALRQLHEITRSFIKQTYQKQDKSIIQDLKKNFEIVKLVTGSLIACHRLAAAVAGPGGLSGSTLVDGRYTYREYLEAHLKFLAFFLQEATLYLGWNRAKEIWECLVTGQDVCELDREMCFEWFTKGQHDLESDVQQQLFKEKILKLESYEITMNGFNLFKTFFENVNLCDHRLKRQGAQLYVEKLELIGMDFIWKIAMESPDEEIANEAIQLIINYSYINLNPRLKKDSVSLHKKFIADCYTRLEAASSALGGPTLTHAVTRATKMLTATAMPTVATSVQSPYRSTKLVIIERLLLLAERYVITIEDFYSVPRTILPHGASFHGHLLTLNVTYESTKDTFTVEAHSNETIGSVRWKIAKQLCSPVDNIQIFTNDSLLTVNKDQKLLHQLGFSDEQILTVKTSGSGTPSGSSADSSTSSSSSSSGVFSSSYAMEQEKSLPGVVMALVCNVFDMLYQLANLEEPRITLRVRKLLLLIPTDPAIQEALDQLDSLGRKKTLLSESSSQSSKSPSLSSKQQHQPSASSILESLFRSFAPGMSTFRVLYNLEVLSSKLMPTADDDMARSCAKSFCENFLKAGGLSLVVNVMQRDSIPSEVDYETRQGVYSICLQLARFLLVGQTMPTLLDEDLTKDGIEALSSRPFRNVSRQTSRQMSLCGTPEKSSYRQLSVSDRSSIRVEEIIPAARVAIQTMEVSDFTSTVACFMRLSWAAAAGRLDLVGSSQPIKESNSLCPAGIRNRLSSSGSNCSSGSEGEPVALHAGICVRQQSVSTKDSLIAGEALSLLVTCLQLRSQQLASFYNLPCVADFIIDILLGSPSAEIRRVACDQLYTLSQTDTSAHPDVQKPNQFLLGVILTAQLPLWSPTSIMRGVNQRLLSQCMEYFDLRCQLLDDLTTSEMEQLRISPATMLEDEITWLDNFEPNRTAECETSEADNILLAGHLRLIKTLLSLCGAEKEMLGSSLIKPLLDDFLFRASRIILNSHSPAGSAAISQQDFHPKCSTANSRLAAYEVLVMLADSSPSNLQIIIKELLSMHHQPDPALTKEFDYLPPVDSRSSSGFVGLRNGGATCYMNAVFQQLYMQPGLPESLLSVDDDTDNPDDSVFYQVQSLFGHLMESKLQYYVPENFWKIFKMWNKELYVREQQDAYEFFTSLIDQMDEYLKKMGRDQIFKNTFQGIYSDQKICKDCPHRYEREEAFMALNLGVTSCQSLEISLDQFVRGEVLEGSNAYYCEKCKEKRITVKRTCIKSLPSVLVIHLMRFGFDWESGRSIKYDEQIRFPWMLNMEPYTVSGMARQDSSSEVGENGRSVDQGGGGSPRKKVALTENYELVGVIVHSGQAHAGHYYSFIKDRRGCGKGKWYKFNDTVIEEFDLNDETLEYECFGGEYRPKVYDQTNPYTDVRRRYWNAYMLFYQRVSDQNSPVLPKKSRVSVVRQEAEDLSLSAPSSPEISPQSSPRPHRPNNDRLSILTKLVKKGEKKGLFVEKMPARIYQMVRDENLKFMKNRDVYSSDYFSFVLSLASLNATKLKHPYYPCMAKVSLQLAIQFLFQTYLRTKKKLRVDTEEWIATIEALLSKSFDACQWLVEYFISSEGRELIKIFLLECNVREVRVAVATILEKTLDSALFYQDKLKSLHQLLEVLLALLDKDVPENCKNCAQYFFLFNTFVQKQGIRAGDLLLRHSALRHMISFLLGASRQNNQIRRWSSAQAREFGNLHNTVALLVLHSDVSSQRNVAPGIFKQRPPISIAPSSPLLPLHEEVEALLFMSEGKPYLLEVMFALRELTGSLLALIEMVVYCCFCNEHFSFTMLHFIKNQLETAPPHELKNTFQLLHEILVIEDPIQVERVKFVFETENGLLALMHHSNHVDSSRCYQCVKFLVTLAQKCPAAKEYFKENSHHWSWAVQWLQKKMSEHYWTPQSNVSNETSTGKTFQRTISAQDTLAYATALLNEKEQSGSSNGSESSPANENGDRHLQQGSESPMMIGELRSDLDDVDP

Cc1cc(C2CCCN2C(=O)CCl)nn1C.Cl (stereo not given)
inactive: [1] -0.282 | [2] -0.312 | [3] -0.202 | [4] -0.257 | [5] -0.271
